{"source": "PubChem BioAssay AID652048", "about": "(National Center for Advancing Translational Sciences (NCATS), 2013)", "note": "Among all 410,000 compounds or so, about 2,400 (0.59%) were called active. The sample as a whole holds a higher share of actives than the screen did. A number with no mark means an inactive call. Rule as the data show it: active = max activation above about 30%; inactive = the rest."}
{"target": "D(3) dopamine receptor (Homo sapiens) (UniProt P35462)", "sequence (P35462 whole entry, looked up)": "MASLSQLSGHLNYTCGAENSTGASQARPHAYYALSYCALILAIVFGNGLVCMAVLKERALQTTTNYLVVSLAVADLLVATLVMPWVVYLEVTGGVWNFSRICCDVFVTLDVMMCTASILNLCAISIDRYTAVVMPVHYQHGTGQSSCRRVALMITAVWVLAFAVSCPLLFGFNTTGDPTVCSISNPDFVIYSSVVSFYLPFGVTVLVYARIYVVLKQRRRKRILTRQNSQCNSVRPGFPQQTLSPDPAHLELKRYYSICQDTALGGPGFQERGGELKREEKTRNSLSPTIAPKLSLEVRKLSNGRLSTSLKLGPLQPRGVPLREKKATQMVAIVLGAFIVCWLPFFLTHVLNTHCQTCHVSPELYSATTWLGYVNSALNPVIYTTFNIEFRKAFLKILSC", "assay": "qHTS of D3 Dopamine Receptor Agonist: qHTS; also: 0% is about no effect", "settings": "D3R DiscoveRx beta-arrestin cells, luminescence, 90 min; stronger effect = higher value", "source_text": "D3 DARs represent a very important target for the treatment of several neuropsychiatric disorders. Indeed, one of the most promising therapeutic applications for the D3 DAR is in the area of addiction and related disorders. […] These findings have been observed with a number of addictive substances including cocaine, amphetamine, nicotine, and alcohol. […] Antagonism of the D3 DAR may also be therapeutic in the treatment of schizophrenia or psychosis. […] Since the D3 DAR is expressed in areas of the CNS associated with the control of mood and emotion, it has been hypothesized that selective antagonism of the D3 DAR may be effective in treating psychosis without inducing the motor side effects typically seen with D2 DAR antagonists.\nThis part of the project aims to discover novel agonist.\nNIH Chemical Genomics Center [NCGC]\nNIH Molecular Libraries Probe Centers Network [MLPCN]\nAssay Submitter (PI): David Sibley, NINDS\nFreshly passaged cells are plated in 1536 well white, solid bottom plates at a density of 1500 cells/well in 3microl of complete media. After an overnight incubation at 37 degrees C in 5% CO2, cells are loaded with 23nl of test compound from the compound library (as well as dopamine controls) using a 1536 pintool and incubated at 37 degrees C for 90 minutes. Two microliters of DiscoveRx reagent is then added to all cells, and they are incubated for an additional 30 - 60 minutes at room temperature. Following incubation, luminescence is measured on a ViewLux CCD-based luminometer reader using a 20 sec exposure time."}
{"compound": "Brc1cccc(-c2nnn3c2nc(NC2CCCCC2)c2ccccc23)c1", "max activation": "-2.96%"}
{"compound": "Cc1ccc2[nH]c3c(=O)n(CC(=O)NC(C)C)ncc3c2c1", "max activation": "2.56%"}
{"compound": "CCn1cc(C(=O)NCCc2ccccc2)c(=O)c2cc(S(=O)(=O)N3CCCCCC3)ccc21", "max activation": "-2.07%"}
{"compound": "Cc1cc2c(cc3c(SCc4nc(-c5ccccc5)oc4C)nnc(C)n32)o1", "max activation": "-6.34%"}
{"compound": "COc1ccc(OC)c(-n2nnc(-c3nc(-c4cc(OC)c(OC)c(OC)c4)no3)c2C)c1", "max activation": "31.2% (active)"}
{"compound": "O=C1c2cccc3cccc(c23)N1CN1CCN(c2ccccn2)CC1", "max activation": "7.73%"}
{"compound": "CN(C)CCc1c[nH]c2ccc(Cn3cncn3)cc12", "max activation": "-8.71%"}
{"compound": "CCc1cccc(-n2nnc(-c3nsc(NC(=O)c4ccc(C)cc4)n3)c2C)c1", "max activation": "-11.9%"}
{"compound": "O=C(Cn1c(-c2cccs2)cc2ccccc21)NCCc1ccc(Cl)cc1", "max activation": "-7.79%"}
{"compound": "Cc1ccc(NC(=O)[C@H](Cc2ccccc2)NC(=O)CC[C@H]2O[C@@H](n3ccc(=O)[nH]c3=O)[C@H](O)[C@@H]2O)cc1C", "max activation": "63.9% (active)"}
{"compound": "COc1ccccc1-n1c(=S)[nH]c2c(sc(=S)n2-c2ccc(C)cc2C)c1=O", "max activation": "37.7% (active)"}
{"compound": "Cc1ccc(NC(=O)C2CCN(S(=O)(=O)c3cc(-c4noc(C)n4)ccc3C)CC2)c(C)c1", "max activation": "-12.1%"}
{"compound": "O=S(=O)(c1ccc(OCC(O)CN2CCN(c3ccccc3Cl)CC2)cc1)N1CCOCC1", "note": "(configuration not stated)", "max activation": "7.66%"}
{"compound": "O=C(O)CCC(=O)O", "max activation": "17.7%"}
{"compound": "CCOc1cccc(NC(=O)c2ccc(F)c(S(=O)(=O)N(CC)c3cccc(C)c3)c2)c1", "max activation": "6.21%"}
{"compound": "CCc1cc2c(N3CCN(c4nnc(CC)s4)CC3)ncnc2s1", "max activation": "13.8%"}
{"compound": "Cc1nc(CN(C)C(=O)CC2C(=O)NCCN2Cc2ccc(F)cc2)cs1", "note": "(configuration not stated)", "max activation": "0.365%"}
{"compound": "COc1ccc(N2CCN(C(=O)CCSCc3ccccc3F)CC2)cc1", "max activation": "1.03%"}
{"compound": "Cc1ccc(C)c(N2CCN(C(=O)CCc3nc(-c4cccc(C(F)(F)F)c4)no3)CC2)c1", "max activation": "11.8%"}
{"compound": "COc1ccc(C(=O)NC2CC2)cc1OC1CCN(C/C=C/c2ccccc2)CC1", "max activation": "-13.2%"}
{"compound": "Cc1c(C(=O)OC(C)C)sc(NC(=O)c2cccnc2)c1C#N", "max activation": "-1.22%"}
{"compound": "CCCn1nc(C(=O)NNC(=O)CSCC(=O)Nc2cc(C)on2)c2ccccc2c1=O", "max activation": "-7.71%"}
{"compound": "O=C1CCN(CCc2ccccc2)CCN1CCOc1ccccc1", "max activation": "-27.1%"}
{"compound": "CCCCN(CC)CCCNC(=O)c1nn(C)c2c1CS(=O)(=O)c1ccccc1-2", "max activation": "31.8% (active)"}
{"compound": "Cc1ccc(CNC(=O)c2cccc3c2C(=O)c2ccc(N4CCC(C)CC4)cc2S3(=O)=O)cc1", "max activation": "54.8% (active)"}
{"compound": "Cc1cc2nc(-c3ccc(NC(=O)c4cccnc4)cc3)oc2cc1C", "max activation": "32.8% (active)"}
{"compound": "CCOc1ccc(S(=O)(=O)c2cn(Cc3ccccc3)c3ccc(OCC)cc3c2=O)cc1", "max activation": "6.37%"}
{"compound": "Cc1cccc(OCC(O)CN2CCN(CCN3C(=O)c4cccc5cccc(c45)C3=O)CC2)c1C", "note": "(configuration not stated)", "max activation": "-7.59%"}
{"compound": "CC1(C)[C@@H]2CC[C@@]1(C)[C@H](OC(=O)CSC#N)C2", "max activation": "-0.173%"}
{"compound": "Cc1ccsc1C1C(C#N)=C(N)OC2=C1C(=O)CC(C)C2", "note": "(configuration not stated)", "max activation": "1.57%"}
{"compound": "O=S(=O)(c1ccc2nc(NCc3ccccc3Cl)ccc2c1)N1CCCCC1", "max activation": "-23.2%"}
{"compound": "CC/C(=N\\NC(=O)c1ccccc1Cl)c1ccc(Br)s1", "max activation": "5.71%"}
{"compound": "CC1CCCN(c2csc3ccc(F)cc3c2=O)C1", "note": "(configuration not stated)", "max activation": "5.02%"}
{"compound": "CCOc1ccc(Nc2nc(Cc3nnc(SCC(=O)c4ccc(C)cc4)o3)cs2)cc1", "max activation": "22.4%"}
{"compound": "Cc1ccc(NC(=O)CSc2nc3c([nH]c4ccccc43)c(=O)n2-c2ccccc2)cc1Cl", "max activation": "-9.55%"}
{"compound": "COc1ccc(CCNc2ncnc3c2cnn3-c2ccc(C)cc2)cc1", "max activation": "11.8%"}
{"compound": "O=C(CC[C@H]1O[C@@H](n2ccc(=O)[nH]c2=O)[C@H](O)[C@@H]1O)N[C@H](Cc1ccccc1)C(=O)NCCCN1CCCC1=O", "max activation": "-10.2%"}
{"compound": "C[C@H](NC(=O)c1nc[nH]c1C(=O)NCC(=O)OC(C)(C)C)c1ccccc1", "max activation": "-13.3%"}
{"compound": "COc1cc(CNCc2ccc3c(c2)OCO3)c([N+](=O)[O-])cc1OC", "max activation": "-8.17%"}
{"compound": "COc1ccc(C(=O)Nc2cccc(C(=O)OCc3cc(=O)n4c5c(sc4n3)CCCC5)c2)cc1", "max activation": "-9.48%"}
{"compound": "Cc1cccc(C)c1NC(=O)NC1=CCCN1C", "max activation": "0.916%"}
{"compound": "COc1ccc(-n2c(=O)c3ccccc3n(Cc3ccccc3Cl)c2=O)cc1", "max activation": "4.01%"}
{"compound": "Cc1ccc(-n2c(SCC(=O)Nc3ncc(Cl)cc3Cl)nc3ccccc32)cc1", "max activation": "39.8% (active)"}
{"compound": "Cc1ccc(CNC(=O)[C@@H](NC(=O)Cc2ccccc2)C(C)C)cc1", "max activation": "-1.46%"}
{"compound": "CCOc1ccc(OCC)c(-c2c(=O)n(OCc3ccc(Cl)cc3)c3ccccc3[n+]2[O-])c1", "max activation": "39.5% (active)"}
{"compound": "COc1ccc(-c2noc(CSc3nnc(-c4ccccc4)n3-c3ccc(F)cc3)n2)c(OC)c1", "max activation": "-1.45%"}
{"compound": "COc1ccc(C(=O)c2oc3ccccc3c2NC(=O)COc2cccc(C)c2)cc1", "max activation": "-8.79%"}
{"compound": "CC(C)(C)C(=O)OCc1nc(-c2ccc(O)c(O)c2)cs1", "max activation": "117% (active)"}
{"compound": "Cc1nc(SCCOc2ccc(Cl)cc2)[nH]c(=O)c1Cc1ccccc1", "max activation": "1.02%"}
{"compound": "Cc1ccc(C(=O)Nc2cc3c(cc2N2CCCC2)n(C)c(=O)c(=O)n3C)cc1", "max activation": "-5.76%"}
{"compound": "NC(=O)c1ccsc1NC(=O)COC(=O)Cc1n[nH]c(=O)c2ccccc12", "max activation": "-0.194%"}
{"compound": "COc1cc(OC)cc(C(=O)NCC(=O)OCc2csc(-c3ccccc3)n2)c1", "max activation": "-7.01%"}
{"compound": "Cc1cccc2nc(CSc3nc4[nH]ncc4c(=O)n3-c3cccc(Cl)c3)cc(=O)n12", "max activation": "32.7% (active)"}
{"compound": "COc1ccc(N)cc1NC(=O)CN1CCOCC1", "max activation": "3.16%"}
{"compound": "COc1ccc(Cl)cc1NC(=O)Cn1c(=O)c2ccccc2n2nncc12", "max activation": "-7.09%"}
{"compound": "COC(=O)c1ccc(NC(=O)CCc2c(C)nn(-c3ccc(N4CCCC4)nn3)c2C)cc1", "max activation": "-2.49%"}
{"compound": "COc1ccc2sc(-c3ccc(N(C)C)cc3)c(C#CCO)c2c1", "max activation": "38.4% (active)"}
